Compound activity deposited in PubChem by National Center for Advancing Translational Sciences (NCATS).
Only some compounds are listed: those with a hit (about 12% of all), similar ones and a draw of the others.
HP1b chromo inh – blocks HP1-beta chromodomain binding to methylated histone tails; P83916; actives 0.56% (n = 390,000); AID 540317; AlphaScreen HP1-beta / biotin-H3K9me3 peptide binding; Potency, µM (titrated, usually from 114 µM), usual class: inhibitors; note: nearly all actives have a fitted effect of over 70% in size
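Compound inhibition of the preformed complex between 50 nM HP1-beta and 50 nM biotinylated H3K9me3 peptide was read by AlphaScreen. Buffer was PBS pH 7.4 with 0.01% Tween-20. Incubations ran 30 min at room temperature, with 10 ug/mL donor/acceptor beads.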
Sfp inh – blocks B. subtilis Sfp PPTase activity; Biochemical Sfp PPTase activity, qHTS; Potency, µM, usual class: inhibitors; actives 3.5% (n = 310,000); AID 1490;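 note: the enzyme is Sfp with the accession as filed and its product quenches rhodamine fluorescence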
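Step 1, compound plus 15 nM Sfp-PPTase, 15 min, room temperature. Step 2, add rhodamine-CoA (5 uM) and BHQ-2-YbbR (12.5 uM). Step 3, read 525/598 nm fluorescence at 0 and 30 min.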
PLK1 PBD inh – inhibitors of human PLK1 polo-box domain binding | P53350 | Plk1 PBD binding of FITC phosphopeptide, fluorescence polarization | Potency, µM, hits mostly inhibitors | actives 2.8% (n = 360,000) | AID 720504; note: series mostly up to about 57 µM; nearly all actives have a fitted effect of over 65% in size
BAZ2B block – inhibitors of human BAZ2B bromodomain | AID 504333 | Q9UIF8 | AlphaScreen BAZ2B-H3K14Ac peptide displacement | actives 4.4% (n = 360,000) | Potency, µM (highest dose often 114 µM), usual class: inhibitors; note: nearly all actives have a fitted effect of over 60% in size
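Multi-concentration screen (max 110 uM) measuring displacement of acetylated histone H3 peptide from BAZ2B by AlphaScreen, using 50 nM protein, 50 nM peptide and 10 ug/mL streptavidin donor plus Ni-chelate acceptor beads.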
G9a inh – blocks human histone lysine methyltransferase G9a; actives 8.8% (n = 350,000); Potency, µM (highest dose often 102 µM), usual class: inhibitors; G9a H3K9 monomethylation, AlphaScreen, 2 h; AID 504332; Q96KQ7; note: nearly all actives have a fitted effect of over 75% in size
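Step 1: enzyme (final 20 nM) with compound, 15 min RT. Step 2: substrate peptide 500 nM and SAM 20 uM, 2 h RT. Step 3: anti-H3K9me1 antibody and AlphaScreen beads, 10 min, then plate read.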
JMJD2A Tudor inh – inhibitors of human JMJD2A Tudor domain; O75164; AlphaScreen JMJD2A-Tudor / H3K4me3 peptide binding; Potency, µM (series often up to 114 µM), hits mostly inhibitors; actives 4.4% (n = 390,000); AID 504339; note: nearly all actives have a fitted effect of over 50% in size
Target sequence (O75164 whole entry, looked up, the tested form may be a part): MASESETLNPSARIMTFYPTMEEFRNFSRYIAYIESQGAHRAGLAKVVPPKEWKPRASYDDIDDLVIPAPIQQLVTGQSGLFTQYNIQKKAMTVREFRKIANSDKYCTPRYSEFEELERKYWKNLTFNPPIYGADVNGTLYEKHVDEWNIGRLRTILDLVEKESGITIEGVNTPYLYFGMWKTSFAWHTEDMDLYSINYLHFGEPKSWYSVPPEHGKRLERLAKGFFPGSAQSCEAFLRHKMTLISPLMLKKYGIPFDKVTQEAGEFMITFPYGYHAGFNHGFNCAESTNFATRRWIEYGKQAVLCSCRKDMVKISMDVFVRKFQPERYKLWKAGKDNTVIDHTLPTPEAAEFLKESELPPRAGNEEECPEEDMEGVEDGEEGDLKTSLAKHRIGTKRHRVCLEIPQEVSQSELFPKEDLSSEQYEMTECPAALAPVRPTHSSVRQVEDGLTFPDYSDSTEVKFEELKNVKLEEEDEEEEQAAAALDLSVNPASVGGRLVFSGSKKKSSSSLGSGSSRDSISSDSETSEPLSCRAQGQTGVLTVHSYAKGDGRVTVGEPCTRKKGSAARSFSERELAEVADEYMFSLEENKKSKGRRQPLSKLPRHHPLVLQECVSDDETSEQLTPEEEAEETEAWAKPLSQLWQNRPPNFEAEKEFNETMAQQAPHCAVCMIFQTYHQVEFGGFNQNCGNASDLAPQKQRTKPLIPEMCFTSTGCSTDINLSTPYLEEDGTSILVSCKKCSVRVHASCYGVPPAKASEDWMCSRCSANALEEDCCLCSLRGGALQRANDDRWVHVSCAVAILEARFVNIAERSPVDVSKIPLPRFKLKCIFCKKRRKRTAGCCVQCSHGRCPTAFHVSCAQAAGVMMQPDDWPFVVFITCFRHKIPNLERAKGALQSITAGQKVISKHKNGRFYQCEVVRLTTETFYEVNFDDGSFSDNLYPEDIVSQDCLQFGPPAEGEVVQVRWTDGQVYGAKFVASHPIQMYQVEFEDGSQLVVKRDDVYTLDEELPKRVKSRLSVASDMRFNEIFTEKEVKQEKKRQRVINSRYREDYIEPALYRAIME
Of the large screens only hits and unclear results are named; the others gave an inactive call. Calls come from the whole dose curve; as a rule, active = well fitted curve in the direction sought with a large enough effect; inconclusive = small, poorly fitted or top-dose-only effect, or another doubt; inactive = no such curve, though single readings can be large; an effect the other way counts as inactive or inconclusive.

Cc1cnc(NC(=O)C2(c3ccccc3)CC2)s1	none
CCn1c(COc2ccccc2)nnc1SCC(=O)c1cccc([N+](=O)[O-])c1	G9a inh 40µM, JMJD2A Tudor inh inconclusive
O=C(O)CN1C(=O)/C(=C/c2ccsc2)SC1=S	Sfp inh inconclusive, BAZ2B block 79µM, G9a inh 32µM
COC(=O)C1CSc2[nH]c(=O)sc2C1c1ccccc1 (stereo not given)	HP1b chromo inh inconclusive, Sfp inh 45µM, PLK1 PBD inh 27µM, G9a inh 56µM
O=C(Cn1nc(-c2cccc(Cl)c2)ccc1=O)NCC1COCCO1 (stereo not given)	BAZ2B block 79µM (no result: Sfp inh)
COc1cccc(NC(=S)/C(=C(\[O-])c2ccc(C)c([N+](=O)[O-])c2)[n+]2ccccc2)c1	Sfp inh 56µM, BAZ2B block inconclusive, G9a inh inconclusive, JMJD2A Tudor inh inconclusive
CC(=O)Nc1ccc(CN2CCN(c3cccc(C(F)(F)F)c3)CC2)cc1	BAZ2B block 50.1µM, G9a inh inconclusive, JMJD2A Tudor inh 2.51µM
C[C@@H]1CN([C@H](C)CO)C(=O)CCCn2cc(nn2)CO[C@H]1CN(C)C(=O)Nc1ccc(-c2cccs2)cc1	none (no result: HP1b chromo inh, Sfp inh, BAZ2B block, G9a inh, JMJD2A Tudor inh)
Cc1ccc(NC(=O)Cn2c(=O)n(Cc3ccccc3)c(=O)c3c(C)c(C(=O)N(C)C)sc32)c(C)c1	none (no result: Sfp inh, PLK1 PBD inh)
Cc1ccc(S(=O)(=O)N(C#N)c2nc(C)cc(C)n2)cc1	BAZ2B block inconclusive, G9a inh 44.7µM
CCC1CCc2nc3sc(C(=O)Nc4cccc(C(F)(F)F)c4)c(N)c3cc2C1 (stereo not given)	none (no result: Sfp inh, PLK1 PBD inh)
Nc1nnc(-c2cccc(F)c2)s1	PLK1 PBD inh inconclusive
CC(=O)N/N=C(\C)CC(=O)Nc1ccc2c(c1)OCCO2	G9a inh 44.7µM
Cc1nc2[nH]c(=S)[nH]c2c(=O)[nH]1	JMJD2A Tudor inh 20µM (no result: Sfp inh, BAZ2B block, G9a inh)
COc1ccc2c(c1)CC/C(=C/c1ccncc1)C2=O	none
OC(c1ccc(F)c(F)c1)c1nc(-c2cccc3cccnc23)cs1 (stereo not given)	none (no result: HP1b chromo inh, Sfp inh, BAZ2B block, G9a inh, JMJD2A Tudor inh)
COc1cc(/C=N/n2c(-c3n[nH]c4c3CCC4)n[nH]c2=S)cc(OC)c1O	HP1b chromo inh inconclusive, Sfp inh 56µM, G9a inh inconclusive, JMJD2A Tudor inh 1.1µM
Cc1ccc(N(C(=O)CNC(=O)c2ccco2)C(C(=O)NC2CCCCC2)c2cccnc2)cc1 (stereo not given)	none
CCOc1ccc(C2=C(C(C)=O)Sc3nnc(C)n3N2C(C)=O)cc1	G9a inh inconclusive (no result: Sfp inh, PLK1 PBD inh)
N#Cc1ccc(CSc2nnc(-c3ccccc3)n2Cc2ccco2)cc1	none (no result: G9a inh)
N#C/C(=C\c1c[nH]c2ccccc12)C(=O)c1ccc(O)c(O)c1	G9a inh 17.8µM (no result: HP1b chromo inh, Sfp inh, PLK1 PBD inh, BAZ2B block, JMJD2A Tudor inh)
CCc1ccc(NC(=O)CN2C(=O)CSc3ccc(S(=O)(=O)N(C)C)cc32)cc1	none (no result: Sfp inh, PLK1 PBD inh)
CCN(CC)CCOC(=O)c1ccc(NC(=O)c2nn(-c3ccc(C)cc3)c(=O)c3c2c2ccccc2n3C)cc1	HP1b chromo inh inconclusive, G9a inh 3.2µM, JMJD2A Tudor inh inconclusive (no result: Sfp inh, PLK1 PBD inh, BAZ2B block)
CCOc1ccccc1CNC(=O)CCc1cn(C)c2ccccc12	BAZ2B block inconclusive, JMJD2A Tudor inh inconclusive
CC(=O)OCC1OC(C#CCC2CCCCC2)C=CC1OC(C)=O (stereo not given)	none (no result: HP1b chromo inh, PLK1 PBD inh, BAZ2B block, G9a inh, JMJD2A Tudor inh)
C=C1CCN(C(Cc2ccccc2)C(=O)Nc2ccc(OC)cc2)S(=O)(=O)c2ccccc21 (stereo not given)	none (no result: PLK1 PBD inh, BAZ2B block, G9a inh)
Cc1cc(C)n2nc(CCc3nc4nc(C)cc(C)n4n3)nc2n1	none (no result: HP1b chromo inh, PLK1 PBD inh, JMJD2A Tudor inh)
COc1ccc(OC)c(C(=O)NC(CC(N)=O)c2ccc(N3CCN(c4ccc(F)cc4)CC3)c([N+](=O)[O-])c2)c1 (stereo not given)	HP1b chromo inh inconclusive, PLK1 PBD inh 30µM, G9a inh inconclusive, JMJD2A Tudor inh inconclusive
COc1ccc(C(=O)CCC(=O)Nc2ccc(N3CCCCC3)cc2)cc1OC	HP1b chromo inh inconclusive, BAZ2B block 35.5µM, G9a inh 44.7µM, JMJD2A Tudor inh inconclusive
CC(=O)NN1C(=O)/C(=C/c2ccc(Br)o2)SC1=S	HP1b chromo inh 50.1µM, Sfp inh 56.2µM, PLK1 PBD inh 10.6µM, G9a inh 50.1µM
C[C@@H]1CN([C@H](C)CO)C(=O)CCCn2nncc2CO[C@@H]1CN(C)S(=O)(=O)c1ccc(-n2cccn2)cc1	none (no result: HP1b chromo inh, Sfp inh, BAZ2B block, G9a inh, JMJD2A Tudor inh)
Cc1ccc(-c2csc(/C(C#N)=C(\O)CCl)n2)cc1	PLK1 PBD inh inconclusive, G9a inh 35.5µM, JMJD2A Tudor inh inconclusive
COc1ccc(C2(CNC(C)=O)CCCC2)cc1OC	none
CC1=C(C)/C(=N\OS(=O)(=O)c2ccc(C)cc2)C=CC1=O	HP1b chromo inh inconclusive, Sfp inh 32µM, PLK1 PBD inh inconclusive, BAZ2B block 25µM, G9a inh 20µM, JMJD2A Tudor inh 56µM
C=CCNC(=S)Nc1c(N)n(C)c(=O)n(C)c1=O	Sfp inh inconclusive
COc1ccc(OC)c(Cc2nnc(CCC(=O)NC(C3CC3)C3CC3)o2)c1	none
COc1ccc(N(Cc2ccccc2)N=O)cc1	G9a inh 39.8µM
